This passage reports outcome and AC50 results from PubChem BioAssay (EPA / NIEHS).

Several values for one entry are separate records, joined by “and”; a condition that tells them apart may be missing. Equal values may be shown once. Inconclusive results are not listed. Some structures have more than one record in an assay (separate samples or runs), and their calls can disagree. Activity calls are given as the source filed them. The calls were made as follows: active = hit-call score of the fitted dose curve at least 0.9, where 1 is the maximum; inconclusive = response in the unintended direction; inactive = score below 0.9.

The nature of assay [1]: ATG_M_06_XSP2: Attagene TRANS-FACTORIAL Multi-Species (XSP2) HepG2 Assay for M06 Transcription Factor (Internal Marker) (AID 2283811).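 Also: hits are increases in signal above the DMSO baseline.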 The essentials:
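Readout: fluorescent reporter-mRNA peaks by capillary electrophoresis after RT-PCR and HpaI digest, scored upward relative to DMSO. Transfected HepG2, 24 h chemical exposure, with 3 nM 6-alpha-fluorotestosterone and 1.5 nM norgestrel added.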

Assay [2] deals with turtle Estrogen Receptor (ERa), gene 101933533. The assay can be described thus: ATG_trERa_XSP2: Attagene TRANS-FACTORIAL Multi-Species (XSP2) HepG2 Assay for turtle Estrogen Receptor (ERa) (AID 2283812).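 Also: actives raise reporter signal above DMSO so AC50 reflects agonist activity.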 The procedure, abridged: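 Readout is reporter mRNA quantified by RT-PCR with capillary electrophoresis after 24 h compound exposure, increase relative to DMSO. Uses transiently transfected human HepG2 liver cells carrying a chimeric turtle ERa-Gal4 receptor driving GAL4-UAS reporters.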

Assay [3] deals with Estrogen receptor beta (Homo sapiens) (UniProt Q92731). Put plainly: ATG_hERb_XSP2: Attagene TRANS-FACTORIAL Multi-Species (XSP2) HepG2 Assay for human Estrogen Receptor (ERb) (AID 2283813).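 Also: actives raise reporter mRNA above DMSO so AC50 reflects agonist induction.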 The procedure, abridged:
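Transient TRANS reporter system in HepG2: after 24 h of chemical, RNA is reverse-transcribed, reporter cDNA amplified, FAM-labelled and sized by capillary electrophoresis. Induction of the human ERb-Gal4 reporter is measured relative to DMSO.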

In assay [4] the target is GAL4 Transcription Factor (Internal Marker), GAL4 (gene 855828) (UniProt P04386). Put plainly: ATG_GAL4_XSP2: Attagene TRANS-FACTORIAL Multi-Species (XSP2) HepG2 Assay for GAL4 Transcription Factor (Internal Marker) (AID 2283814).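 Also: GAL4 reporter mRNA background control in MRTU transfected cells not a receptor target.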 The essentials: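 Background-control readout: gain-of-signal fitted against DMSO. After 24 h exposure of transfected HepG2 (MRTU, GAL4-UAS reporters; 3 nM 6-alpha-fluorotestosterone, 1.5 nM norgestrel present), transcripts quantified by RT-PCR and capillary electrophoresis fluorescence.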
GAL4 Transcription Factor (Internal Marker), GAL4 (gene 855828), sequence (P04386 whole entry, looked up, the tested form may be a part): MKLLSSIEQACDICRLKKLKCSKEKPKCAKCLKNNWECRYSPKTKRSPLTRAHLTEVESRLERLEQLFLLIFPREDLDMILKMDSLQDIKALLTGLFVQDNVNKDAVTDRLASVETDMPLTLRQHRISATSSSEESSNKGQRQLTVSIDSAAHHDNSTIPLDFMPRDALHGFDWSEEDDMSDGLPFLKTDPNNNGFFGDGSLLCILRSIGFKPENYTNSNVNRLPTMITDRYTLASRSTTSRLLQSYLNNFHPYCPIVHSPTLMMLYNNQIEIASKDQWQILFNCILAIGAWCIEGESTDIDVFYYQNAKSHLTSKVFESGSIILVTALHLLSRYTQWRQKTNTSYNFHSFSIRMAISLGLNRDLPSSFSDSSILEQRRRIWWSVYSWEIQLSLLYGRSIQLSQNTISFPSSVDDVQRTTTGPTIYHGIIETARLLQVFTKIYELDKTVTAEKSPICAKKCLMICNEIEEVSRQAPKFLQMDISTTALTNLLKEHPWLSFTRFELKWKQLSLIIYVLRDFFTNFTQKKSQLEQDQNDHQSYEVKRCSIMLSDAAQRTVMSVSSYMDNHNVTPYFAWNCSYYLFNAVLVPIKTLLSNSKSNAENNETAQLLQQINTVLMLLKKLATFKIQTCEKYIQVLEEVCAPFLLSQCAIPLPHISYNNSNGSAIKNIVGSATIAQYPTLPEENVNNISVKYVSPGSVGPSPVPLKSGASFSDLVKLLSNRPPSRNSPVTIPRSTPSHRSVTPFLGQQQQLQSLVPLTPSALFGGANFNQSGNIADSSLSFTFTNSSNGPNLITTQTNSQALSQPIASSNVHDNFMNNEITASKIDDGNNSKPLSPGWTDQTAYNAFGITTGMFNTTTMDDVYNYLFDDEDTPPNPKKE

The target of assay [5] is zebrafish Estrogen Receptor (ER1), esr1 (gene 259252) (UniProt P57717). Put plainly: ATG_zfER1_XSP2: Attagene TRANS-FACTORIAL Multi-Species (XSP2) HepG2 Assay for zebrafish Estrogen Receptor (ER1) (AID 2283816). The essentials: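 After 24 h compound exposure, RNA from transfected HepG2 cells was reverse-transcribed and reporter transcripts resolved by capillary electrophoresis. The TRANS format reads exogenous zebrafish ER1-Gal4 chimera activity on GAL4-UAS elements; gain of signal against DMSO.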
zebrafish Estrogen Receptor (ER1), esr1 (gene 259252), sequence (P57717 whole entry, looked up, the tested form may be a part): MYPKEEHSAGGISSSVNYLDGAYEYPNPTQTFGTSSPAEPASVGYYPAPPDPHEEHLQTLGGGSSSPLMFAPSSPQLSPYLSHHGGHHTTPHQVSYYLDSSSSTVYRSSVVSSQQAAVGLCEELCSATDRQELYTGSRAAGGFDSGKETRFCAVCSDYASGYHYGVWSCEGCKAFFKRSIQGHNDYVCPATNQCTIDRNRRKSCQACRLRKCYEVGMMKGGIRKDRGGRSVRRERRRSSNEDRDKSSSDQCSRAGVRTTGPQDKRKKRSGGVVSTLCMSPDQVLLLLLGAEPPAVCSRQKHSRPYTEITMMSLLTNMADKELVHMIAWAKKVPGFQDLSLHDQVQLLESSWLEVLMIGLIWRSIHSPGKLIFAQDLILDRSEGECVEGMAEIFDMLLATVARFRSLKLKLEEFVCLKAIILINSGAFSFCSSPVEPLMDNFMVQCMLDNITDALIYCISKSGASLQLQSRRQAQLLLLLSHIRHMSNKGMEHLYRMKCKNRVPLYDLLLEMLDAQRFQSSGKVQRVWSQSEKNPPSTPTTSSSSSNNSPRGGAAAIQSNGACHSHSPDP

For assay [6], the target named is chicken Estrogen Receptor (ERa), ESR1 (gene 396099) (UniProt P06212). Put plainly: ATG_chERa_XSP2: Attagene TRANS-FACTORIAL Multi-Species (XSP2) HepG2 Assay for chicken Estrogen Receptor (ERa) (AID 2283817).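 Also: actives raise reporter signal above DMSO so AC50 reflects ER activation.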 The essentials: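 Readout: fluorescent reporter-transcript fragments resolved by capillary electrophoresis after RT-PCR and HpaI cut. Chicken ERa-Gal4 fusion in transiently transfected HepG2, dosed for 24 h; activity taken as increase over DMSO baseline.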
chicken Estrogen Receptor (ERa), ESR1 (gene 396099), sequence (P06212 whole entry, looked up, the tested form may be a part): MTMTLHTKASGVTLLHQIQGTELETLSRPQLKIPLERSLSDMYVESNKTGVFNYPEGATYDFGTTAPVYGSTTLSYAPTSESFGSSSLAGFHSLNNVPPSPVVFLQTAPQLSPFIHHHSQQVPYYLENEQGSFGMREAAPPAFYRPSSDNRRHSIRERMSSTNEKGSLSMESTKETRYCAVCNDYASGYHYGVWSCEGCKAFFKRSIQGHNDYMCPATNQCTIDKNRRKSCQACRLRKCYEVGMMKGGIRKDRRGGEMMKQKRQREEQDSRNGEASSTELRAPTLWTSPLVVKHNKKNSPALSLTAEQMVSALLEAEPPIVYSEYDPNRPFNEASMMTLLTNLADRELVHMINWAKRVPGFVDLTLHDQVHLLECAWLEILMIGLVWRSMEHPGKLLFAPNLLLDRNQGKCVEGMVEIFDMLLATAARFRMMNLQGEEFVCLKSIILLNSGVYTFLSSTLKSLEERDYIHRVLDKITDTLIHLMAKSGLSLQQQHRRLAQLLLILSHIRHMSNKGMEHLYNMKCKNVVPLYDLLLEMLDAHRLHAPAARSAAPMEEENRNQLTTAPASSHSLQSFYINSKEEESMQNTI

In assay [7] the test system is zebrafish Estrogen Receptor (ER2a), gene 317734. Put plainly: ATG_zfER2a_XSP2: Attagene TRANS-FACTORIAL Multi-Species (XSP2) HepG2 Assay for zebrafish Estrogen Receptor (ER2a) (AID 2283818).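 Also: hits raise reporter mRNA so AC50 reflects activation of zebrafish ER2a.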 The essentials: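 Multiplexed trans-reporter readout: RT-PCR then capillary electrophoresis of reporter transcripts after 24 h compound treatment. Human HepG2 carries transfected zebrafish ER2a-Gal4 chimera; 3 nM 6-alpha-fluorotestosterone plus 1.5 nM norgestrel present. Induction scored against DMSO.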

Assay [8] deals with frog Estrogen Receptor (ER), gene 398734. The assay can be described thus: ATG_frER1_XSP2: Attagene TRANS-FACTORIAL Multi-Species (XSP2) HepG2 Assay for frog Estrogen Receptor (ER) (AID 2283821).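 Also: hits raise reporter mRNA above DMSO baseline so potency means agonist or activator.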 The procedure, abridged:
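Reporter mRNA induction, detected as fluorescence after RT-PCR and capillary electrophoresis, is the endpoint; activity is fitted upward against DMSO. Cells are human liver HepG2 carrying transfected NR-Gal4 chimeras with GAL4-UAS-driven reporters, harvested 24 h post-dosing.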

Assay [9] is described as follows: ATG_M_19_XSP2: Attagene TRANS-FACTORIAL Multi-Species (XSP2) HepG2 Assay for M32 Transcription Factor (Internal Marker) (AID 2283822). The essentials: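 Internal background marker in a multi-species nuclear receptor TRANS panel: transfected HepG2 cells exposed 24 h, with 3 nM 6-alpha-fluorotestosterone and 1.5 nM norgestrel present. Readout is RT-PCR of reporter transcripts resolved by capillary electrophoresis, gain-of-signal versus DMSO.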

Assay [10] has as its system zebrafish Estrogen Receptor (ER2b), gene 317733. Put plainly: ATG_zfER2b_XSP2: Attagene TRANS-FACTORIAL Multi-Species (XSP2) HepG2 Assay for zebrafish Estrogen Receptor (ER2b) (AID 2283823).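 Also: fitted upward as reporter gain over DMSO so potency reflects activation.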 The procedure, abridged: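 Transfect HepG2 with GAL4-UAS reporter constructs; dose chemicals, 24 h; isolate RNA, RT-PCR, FAM-label, HpaI digest; capillary electrophoresis. Gain-of-signal vs DMSO.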

The target of assay [11] is Estrogen receptor (Homo sapiens) (UniProt P03372). Put plainly: ATG_hERa_XSP2: Attagene TRANS-FACTORIAL Multi-Species (XSP2) HepG2 Assay for human Estrogen Receptor (ERa) (AID 2283827). The essentials: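 Trans-activation of exogenous human ERa-Gal4 chimera read in HepG2 as reporter transcript after 24 h exposure; medium included 3 nM 6-alpha-fluorotestosterone and 1.5 nM norgestrel. Quantified by RT-PCR with capillary electrophoresis, positive-direction fitting against DMSO.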
Estrogen receptor (Homo sapiens), sequence (P03372 whole entry, looked up, the tested form may be a part): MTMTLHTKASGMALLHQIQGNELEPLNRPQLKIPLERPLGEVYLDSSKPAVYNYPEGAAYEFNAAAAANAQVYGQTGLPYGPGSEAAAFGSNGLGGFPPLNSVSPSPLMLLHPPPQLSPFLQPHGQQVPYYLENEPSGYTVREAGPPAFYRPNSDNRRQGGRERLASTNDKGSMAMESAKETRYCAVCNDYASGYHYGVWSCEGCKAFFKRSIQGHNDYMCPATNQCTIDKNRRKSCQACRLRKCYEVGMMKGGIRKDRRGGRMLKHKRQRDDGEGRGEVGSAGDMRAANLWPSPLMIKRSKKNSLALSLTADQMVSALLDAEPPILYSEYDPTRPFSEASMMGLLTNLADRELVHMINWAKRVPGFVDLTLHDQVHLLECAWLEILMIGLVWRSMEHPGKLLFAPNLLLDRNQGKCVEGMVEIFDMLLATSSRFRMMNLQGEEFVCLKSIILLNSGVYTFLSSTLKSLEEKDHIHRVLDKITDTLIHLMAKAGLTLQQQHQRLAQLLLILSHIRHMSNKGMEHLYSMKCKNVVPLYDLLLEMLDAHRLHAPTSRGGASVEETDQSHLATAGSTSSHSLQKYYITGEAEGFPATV

Assay [12] concerns frog Estrogen Receptor (ER2), gene 100174814. Put plainly: ATG_frER2_XSP2: Attagene TRANS-FACTORIAL Multi-Species (XSP2) HepG2 Assay for frog Estrogen Receptor (ER2) (AID 2283828). The essentials: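 Cells were transfected with reporter constructs under GAL4-UAS control, dosed with chemicals for 24 h, then lysed for RNA; the frog ER2-driven reporter mRNA was quantified by capillary electrophoresis of labeled PCR fragments, with activity fitted upward from DMSO.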

Assay [13] has as its target Peroxisome proliferator-activated receptor gamma (Homo sapiens) (UniProt P37231). Put plainly: ATG_hPPARg_XSP2: Attagene TRANS-FACTORIAL Multi-Species (XSP2) HepG2 Assay for human Peroxisome Proliferator-activated Receptor gamma (PPARg) (AID 2283829).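 Also: actives raise reporter mRNA above DMSO so AC50 reflects PPARg activation.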 The essentials:
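Transient MRTU transfection, HepG2; TRANS format (exogenous NR-Gal4 chimeras). 24 h chemical exposure with 3 nM 6-alpha-fluorotestosterone and 1.5 nM norgestrel present. Readout: reporter mRNA via RT-PCR/CE fluorescence, up-direction vs DMSO.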

In assay [14] the target is mouse Peroxisome Proliferator-activated Receptor gamma (PPARg), Pparg (gene 19016) (UniProt P37238). The assay can be described thus: ATG_mPPARg_XSP2: Attagene TRANS-FACTORIAL Multi-Species (XSP2) HepG2 Assay for mouse Peroxisome Proliferator-activated Receptor gamma (PPARg) (AID 2283830).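 Also: hits are gains in reporter mRNA above DMSO so AC50 marks activation.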 The procedure, abridged:
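Multiplexed TRANS reporter readout: after 24 h chemical exposure of transfected HepG2 cells (with 3 nM 6-alpha-fluorotestosterone, 1.5 nM norgestrel present), RNA reverse-transcribed, amplified, 6-FAM-labelled and resolved by capillary electrophoresis; mouse PPARg-Gal4 induction scored against DMSO.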

In assay [15] the test system is chicken Androgen Receptor (AR), gene 422165. The assay can be described thus: ATG_chAR_XSP2: Attagene TRANS-FACTORIAL Multi-Species (XSP2) HepG2 Assay for chicken Androgen Receptor (AR) (AID 2283819).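 Also: hits raise reporter mRNA above DMSO so potency is for activation.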 The procedure, abridged: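 Readout is reporter mRNA induction via RT-PCR/capillary electrophoresis after 24 h chemical exposure, positive direction relative to DMSO. Transiently transfected HepG2 express chimeric chicken AR–GAL4; AR stimulated by 3 nM 6-alpha-fluorotestosterone and 1.5 nM norgestrel.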

For assay [16], the system named is turtle Androgen Receptor (AR), gene 101947425. The assay can be described thus: ATG_trAR_XSP2: Attagene TRANS-FACTORIAL Multi-Species (XSP2) HepG2 Assay for turtle Androgen Receptor (AR) (AID 2283815). The procedure, abridged:
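Reporter transcripts were quantified via RT-PCR and capillary electrophoresis and fitted upward against DMSO. Transiently transfected human HepG2 cells carrying NR-Gal4 chimeras were exposed 24 h, with 3 nM 6-alpha-fluorotestosterone plus 1.5 nM norgestrel added.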

The test system of assay [17] is frog Androgen Receptor (AR), gene 399456. The assay can be described thus: ATG_frAR_XSP2: Attagene TRANS-FACTORIAL Multi-Species (XSP2) HepG2 Assay for frog Androgen Receptor (AR) (AID 2283824).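 Also: reporter mRNA from GAL4-UAS units driven by Xenopus AR-Gal4 chimera; actives raise reporter signal above DMSO so AC50 reflects agonist-like induction.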 The essentials: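 Reporter transcript induction, read by RT-PCR with fluorescent capillary electrophoresis, in human liver HepG2 cells carrying an exogenous Xenopus AR-Gal4 fusion and GAL4-driven reporters; chemical exposure 24 hours, activity scored upward against DMSO controls.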

Assay [18] has as its system zebrafish Androgen Receptor (AR), gene 100005148. The assay can be described thus: ATG_zfAR_XSP2: Attagene TRANS-FACTORIAL Multi-Species (XSP2) HepG2 Assay for zebrafish Androgen Receptor (AR) (AID 2283825).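 Also: hits raise reporter mRNA above DMSO so AC50 reflects agonist-type gain.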 The essentials: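 After 24 h compound exposure in medium with 3 nM 6-alpha-fluorotestosterone plus 1.5 nM norgestrel, HepG2 cells carrying zebrafish AR–GAL4 reporter constructs were assessed for reporter mRNA gain by RT-PCR and capillary electrophoresis.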

Peroxisome proliferator-activated receptor gamma (Homo sapiens), sequence (P37231 whole entry, looked up, the tested form may be a part): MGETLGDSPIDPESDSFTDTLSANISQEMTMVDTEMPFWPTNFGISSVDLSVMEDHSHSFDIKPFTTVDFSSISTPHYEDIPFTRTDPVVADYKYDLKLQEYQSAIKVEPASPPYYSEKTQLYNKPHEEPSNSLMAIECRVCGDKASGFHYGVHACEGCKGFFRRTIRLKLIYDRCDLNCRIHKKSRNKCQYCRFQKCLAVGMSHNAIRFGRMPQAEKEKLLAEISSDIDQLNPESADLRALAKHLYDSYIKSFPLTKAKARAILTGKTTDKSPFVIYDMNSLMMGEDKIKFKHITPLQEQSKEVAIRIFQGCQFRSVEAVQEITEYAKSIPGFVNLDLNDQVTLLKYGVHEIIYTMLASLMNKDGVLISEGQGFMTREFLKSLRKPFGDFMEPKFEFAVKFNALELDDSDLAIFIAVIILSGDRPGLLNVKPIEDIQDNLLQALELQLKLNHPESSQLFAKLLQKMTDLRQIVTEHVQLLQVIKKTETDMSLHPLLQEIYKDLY
mouse Peroxisome Proliferator-activated Receptor gamma (PPARg), Pparg (gene 19016), sequence (P37238 whole entry, looked up, the tested form may be a part): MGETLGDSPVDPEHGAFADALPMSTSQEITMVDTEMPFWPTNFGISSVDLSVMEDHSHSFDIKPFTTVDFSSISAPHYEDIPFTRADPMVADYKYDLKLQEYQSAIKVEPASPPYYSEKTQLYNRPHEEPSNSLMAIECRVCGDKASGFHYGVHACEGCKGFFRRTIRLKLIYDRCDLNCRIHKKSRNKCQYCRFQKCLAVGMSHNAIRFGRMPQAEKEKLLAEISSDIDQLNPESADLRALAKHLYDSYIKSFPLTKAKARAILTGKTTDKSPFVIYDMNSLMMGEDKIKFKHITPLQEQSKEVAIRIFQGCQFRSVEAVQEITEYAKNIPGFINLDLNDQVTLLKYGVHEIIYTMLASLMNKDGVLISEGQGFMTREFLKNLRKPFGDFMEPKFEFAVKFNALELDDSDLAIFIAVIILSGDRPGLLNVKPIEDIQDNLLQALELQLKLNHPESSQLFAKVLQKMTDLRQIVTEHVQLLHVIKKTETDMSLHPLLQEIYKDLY
Estrogen receptor beta (Homo sapiens), sequence (Q92731 whole entry, looked up, the tested form may be a part): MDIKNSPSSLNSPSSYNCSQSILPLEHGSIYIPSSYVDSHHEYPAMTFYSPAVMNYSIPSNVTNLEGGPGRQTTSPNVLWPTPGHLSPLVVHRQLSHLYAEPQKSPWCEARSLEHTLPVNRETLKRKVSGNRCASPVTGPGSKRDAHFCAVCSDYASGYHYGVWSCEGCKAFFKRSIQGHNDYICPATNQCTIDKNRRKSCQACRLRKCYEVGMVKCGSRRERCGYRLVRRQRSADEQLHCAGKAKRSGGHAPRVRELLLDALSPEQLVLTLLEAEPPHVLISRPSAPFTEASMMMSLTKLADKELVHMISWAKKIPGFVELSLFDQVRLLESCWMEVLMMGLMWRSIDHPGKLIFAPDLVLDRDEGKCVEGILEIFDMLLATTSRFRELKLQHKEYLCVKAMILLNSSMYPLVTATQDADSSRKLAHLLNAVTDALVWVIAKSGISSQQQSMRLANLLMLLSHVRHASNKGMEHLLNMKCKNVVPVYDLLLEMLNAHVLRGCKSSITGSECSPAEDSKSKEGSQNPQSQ

For the compound `Oc1ccccc1Cc1ccccc1O`, the compound was called inactive in assay [1], in [2], in assay [4], in [6] and in assay [9]. Moreover, the AC50 in assay [2] was 26.9 µM (active); in assay [3], 8.23 µM (active) and 7.6 µM (active); in assay [5], 58.4 µM (active) and 100 µM (active); in [6], 7.64 µM (active); in assay [7], 27.3 µM (active) and 8.24 µM (active); in assay [8], 26.5 µM (active) and 7.86 µM (active). The AC50 was 29.1 µM (active) and 18.2 µM (active) in [10]; 26.9 µM (active) and 8.47 µM (active) in assay [11]; 27 µM (active) and 10.5 µM (active) in [12]; 43.4 µM (active) and 30.3 µM (active) in [13]; 58.3 µM (active) and 34.4 µM (active) in assay [14].
For `N#Cc1ccc(C2CCCc3cncn32)cc1` (centres undefined), the call in [1], in assay [2], in assay [5], in assay [7], in assay [15] and in assay [10] was inactive. For the same compound, the outcome in assay [11], in assay [12], in assay [13] and in [14] was inactive. Further, the half-maximal activity concentration (AC50) in assay [8] is 50 µM (active); in assay [10], 93.7 µM (active).
Take `CC(CCC(=O)O)(c1ccc(O)cc1)c1ccc(O)cc1`: the result in assay [1], in assay [2], in [3], in assay [4], in [16] and in assay [5] was inactive. Also, the call in assay [6], in assay [15], in [8], in assay [17], in [18] and in assay [12] was inactive. Also, the call in assay [13] and in assay [14] was inactive. In addition, the AC50 in assay [5] was 134 µM (active); in assay [7] it was 46.6 µM (active) and 34.7 µM (active); in assay [10], 42.6 µM (active) and 13.2 µM (active); in [11], 17.4 µM (active) and 2.94 µM (active); in assay [12], 27.5 µM (active).
For `Oc1ccc(-c2ccccc2)c(Cl)c1`, the AC50 in [2] is 4.73 µM (active) and 2.56 µM (active); in assay [3], 8.87 µM (active) and 8.92 µM (active); in assay [5], 17.3 µM (active) and 20.1 µM (active); in assay [6] it was 5.68 µM (active) and 2.43 µM (active); in assay [7], 4.34 µM (active) and 9.01 µM (active); in [10], 9.03 µM (active) and 7 µM (active). Further, the concentration at half-maximal activity (AC50) was 5.18 µM (active) and 4.36 µM (active) in assay [11]; 5.62 µM (active) and 3.17 µM (active) in [12]; 33.4 µM (active) and 28.7 µM (active) in assay [13]; 33.4 µM (active) in [14]. Further, the result in assay [8] and in [9] was inactive.

Broadly, the AC50 is the concentration at which the activity in the assay is half-maximal.
